# Source: PubChem BioAssay (EPA / NIEHS)
# Results filed as inconclusive are left out. Active and inactive are the calls of the source. How the source made its calls, unless noted: active means hit-call score of the fitted dose curve at least 0.9, where 1 is the maximum; inconclusive means response in the unintended direction; inactive means score below 0.9.
# Legend:
# [1] = TOX21_p53_BLA_p2_viability: Viability Assessment in the Tox21 HCT-116 p53 Agonism Beta-lactamase Assay, Phase 2 (AID 2283591);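 further: actives lower the ATP signal meaning cytotoxicity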
# Outline: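 HCT116 p53-bla cells, 4000/well, dosed after 5 h plating (217-fold dilution of DMSO stocks) and incubated 16 h at 37C. Viability taken as cellular ATP by CellTiter-Glo luminescence after 30 min RT; signal loss marks cytotoxicity.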
# [2] = TOX21_p53_BLA_p3_viability: Viability Assessment in the Tox21 HCT-116 p53 Agonism Beta-lactamase Assay, Phase 3 (AID 2283593);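 further: cells exposed to compound for 16 h before reading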
# Outline: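 HCT116 cells, 4000/well, dosed 5 h after plating by pin transfer (217-fold dilution from DMSO stock) and incubated 16 h at 37C, 5% CO2. Viability read as ATP luminescence with CellTiter-Glo after 30 min at room temperature.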
# [3] = target: Cellular tumor antigen p53 (Homo sapiens) (UniProt P04637); experiment: TOX21_p53_BLA_p3_ratio: Tox21 HCT-116 p53 Agonism Beta-lactamase Assay, Ratio, Phase 3 (AID 2283596)
# Outline: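 HCT116 p53-bla cells (4000/well) given compound in DMSO (217-fold dilution) after 5 h, incubated 16 h at 37C. CCF4-AM substrate 2 h at room temperature; 460/530 nm emission ratio, gain fitted against DMSO.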
# [4] = TOX21_p53_BLA_p4_viability: Viability Assessment in the Tox21 HCT-116 p53 Agonism Beta-lactamase Assay, Phase 4 (AID 2283597);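 further: hits lower the luminescence signal meaning cytotoxicity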
# Outline: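 Compound exposure of HCT116 cells lasts 16 h at 37C, 5% CO2, with DMSO stocks diluted 217-fold. Cellular ATP is then quantified by CellTiter-Glo luminescence after 30 min at room temperature.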
# [5] = target: Cellular tumor antigen p53 (Homo sapiens) (UniProt P04637); experiment: TOX21_p53_BLA_p5_ratio: Tox21 HCT-116 p53 Agonism Beta-lactamase Assay, Ratio, Phase 5 (AID 2283599)
# Outline: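 HCT-116 p53-bla cells (4000/well) plated 5 h, dosed with compound (217-fold DMSO dilution) for 16 h at 37 C; CCF4-AM substrate 2 h at room temperature. Activity is the 460/530 nm emission ratio (405 nm excitation), fitted in gain-of-signal direction versus DMSO.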
# [6] = TOX21_p53_BLA_p5_viability: Viability Assessment in the Tox21 HCT-116 p53 Agonism Beta-lactamase Assay, Phase 5 (AID 2283600)
# Outline: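 Counter-readout for cytotoxicity: ATP-dependent luminescence from CellTiter-Glo, read in the beta-lactamase wells after 30 min at RT, following a 16 h compound exposure at 37C.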
# [7] = target: Cellular tumor antigen p53 (Homo sapiens) (UniProt P04637); experiment: TOX21_p53_BLA_p4_ratio: Tox21 HCT-116 p53 Agonism Beta-lactamase Assay, Ratio, Phase 4 (AID 2283601)
# Outline: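 HCT-116 p53 beta-lactamase reporter cells (4000/well) preincubated 5 h, then compound (217-fold dilution of DMSO stock) for 16 h at 37C. CCF4-AM substrate added 2 h at room temperature; 460/530 nm emission ratio fitted upward versus DMSO.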
# [8] = CCTE_Harrill_HTTr_Viability_MCF7: CCTE's 6-hour Cell Viability Assessment for the High-Throughput Transcriptomics (HTTr) Platform, in MCF-7 cells cultured in DMEM + 10% fetal bovine serum, Harrill Lab (AID 2284010; active means hit-call score of the fitted dose curve at least 0.9, where 1 is the maximum; inactive means score below 0.9)
# Outline: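 Viability measured through PI dye exclusion by high-content imaging at 6 h post-dosing.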
# [9] = CCTE_Harrill_HTTr_Apoptosis_MCF7: CCTE's 6-hour Apoptosis Assessment for the High-Throughput Transcriptomics (HTTr) Platform, in MCF-7 cells cultured in DMEM + 10% fetal bovine serum, Harrill Lab (AID 2284011; active means hit-call score of the fitted dose curve at least 0.9, where 1 is the maximum; inactive means score below 0.9)
# Outline: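 Cells are dosed with test chemicals at eight concentrations and imaged 6 hours later for caspase-3/7 activity using a green fluorogenic detection reagent. Activity is fitted in both directions against DMSO controls.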
# [10] = TOX21_PR_BLA_Followup_Agonist_viability: Viability Assessment in the Tox21 HEK293 Progesterone Receptor (PR) Agonism Beta-lactamase Follow-Up Assay (AID 2283935);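 further: signal loss means lower viability so actives are cytotoxic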
# Outline: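 Multiplexed viability counter-screen: ATP-coupled luciferase signal measured after 30 min at room temperature, following 16 hr compound treatment of PR-UAS-bla HEK293T cells grown in charcoal-stripped serum.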
# [11] = TOX21_PR_BLA_Followup_Antagonist_viability: Viability Assessment in the Tox21 HEK293 Progesterone Receptor (PR) Antagonism Beta-lactamase Follow-Up Assay (AID 2283936);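 further: hits lower the luminescence signal meaning cytotoxicity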
# Outline: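 PR-UAS-bla HEK293T cells (3,000/well, 2% charcoal-stripped FBS) given compound plus R5020 agonist, 16 h at 37C. CellTiter-Glo added after bla read, 30 min at room temperature; luminescence loss indicates cytotoxicity.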
# [12] = target: PGR (gene 5241) (UniProt P06401); experiment: TOX21_PR_LUC_Followup_Antagonist: Tox21 HEK293 Progesterone Receptor (PR) Antagonism Luciferase Follow-Up Assay (AID 2283938);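 further: curve fitted upward as signal gain over DMSO baseline despite antagonist label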
# Outline: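 A follow-up to the PR bla screen using HEK293-PR-A-luc cells, multiplexed with cell viability to flag cytotoxicity. Reporter luminescence after 16 h compound exposure was analysed relative to DMSO.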
# [13] = TOX21_PR_LUC_Followup_Antagonist_viability: Viability Assessment in the Tox21 HEK293 Progesterone Receptor (PR) Antagonism Luciferase Follow-Up Assay (AID 2283940)
# Outline: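 Cellular ATP, measured with luciferase-coupled CellTiter-Glo, served as the viability endpoint after HEK293-PR-A-luc cells were exposed to test compounds for 16 h at 37C.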
# [14] = TOX21_PR_LUC_Followup_Agonist_viability: Viability Assessment in the Tox21 HEK293 Progesterone Receptor (PR) Agonism Luciferase Follow-Up Assay (AID 2283941);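 further: loss of signal means cytotoxicity so actives lower viability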
# Outline: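 Luminescent ATP quantitation (CellTiter-Glo) serves as the read-out; a drop flags cytotoxic compounds. Cells are HEK293-PR-A-luc grown in 10% charcoal-stripped FBS, plated 3,000/well, and exposed to compound for 16 h.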
# Sequence of Cellular tumor antigen p53 (Homo sapiens) (P04637 whole entry, looked up): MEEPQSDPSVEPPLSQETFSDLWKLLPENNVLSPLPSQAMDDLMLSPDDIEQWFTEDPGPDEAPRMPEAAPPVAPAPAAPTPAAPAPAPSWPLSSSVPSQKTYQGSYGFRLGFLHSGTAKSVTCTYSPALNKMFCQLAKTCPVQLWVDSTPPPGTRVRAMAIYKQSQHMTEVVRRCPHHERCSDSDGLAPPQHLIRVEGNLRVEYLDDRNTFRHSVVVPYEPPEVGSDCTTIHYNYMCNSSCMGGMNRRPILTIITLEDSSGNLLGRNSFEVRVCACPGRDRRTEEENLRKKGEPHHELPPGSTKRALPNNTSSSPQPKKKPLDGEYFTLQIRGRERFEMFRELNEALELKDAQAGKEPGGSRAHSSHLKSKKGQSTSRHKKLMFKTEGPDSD
# Sequence of PGR (gene 5241) (P06401 whole entry, looked up): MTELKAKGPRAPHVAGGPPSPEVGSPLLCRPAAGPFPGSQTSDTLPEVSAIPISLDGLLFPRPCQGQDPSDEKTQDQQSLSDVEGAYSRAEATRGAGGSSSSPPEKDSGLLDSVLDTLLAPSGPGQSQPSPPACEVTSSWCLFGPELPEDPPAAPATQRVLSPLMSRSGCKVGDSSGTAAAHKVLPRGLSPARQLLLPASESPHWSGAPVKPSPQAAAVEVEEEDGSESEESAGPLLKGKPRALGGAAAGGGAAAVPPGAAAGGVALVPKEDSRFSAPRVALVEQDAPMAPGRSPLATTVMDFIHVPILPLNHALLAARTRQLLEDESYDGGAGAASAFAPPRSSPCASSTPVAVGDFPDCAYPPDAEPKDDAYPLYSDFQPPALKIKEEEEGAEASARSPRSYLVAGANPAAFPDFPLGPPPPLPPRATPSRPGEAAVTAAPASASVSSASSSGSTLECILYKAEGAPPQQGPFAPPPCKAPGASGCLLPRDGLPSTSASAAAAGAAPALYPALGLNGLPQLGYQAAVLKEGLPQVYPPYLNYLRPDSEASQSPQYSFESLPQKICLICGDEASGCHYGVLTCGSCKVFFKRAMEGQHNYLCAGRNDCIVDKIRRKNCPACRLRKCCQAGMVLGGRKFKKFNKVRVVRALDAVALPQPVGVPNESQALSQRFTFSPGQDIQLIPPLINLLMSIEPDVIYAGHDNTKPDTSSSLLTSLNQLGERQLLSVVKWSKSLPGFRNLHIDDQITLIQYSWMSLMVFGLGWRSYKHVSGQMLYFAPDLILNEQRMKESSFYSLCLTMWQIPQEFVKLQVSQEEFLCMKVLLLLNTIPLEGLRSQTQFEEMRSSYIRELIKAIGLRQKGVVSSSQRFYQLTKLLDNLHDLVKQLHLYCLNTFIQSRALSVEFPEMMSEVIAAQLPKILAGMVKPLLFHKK
smiles,measurement,setting,value
CCOC(=O)[C@H](CCc1ccccc1)N[C@@H](C)C(=O)N1[C@H](C(=O)O)C[C@H]2CCCC[C@@H]21,outcome,[1],inactive
same,outcome,[2],inactive
same,outcome,[3],inactive
same,outcome,[4],inactive
same,outcome,[5],inactive
same,outcome,[6],inactive
same,outcome,[7],inactive
CC(C)n1nc(-c2cc3cc(O)ccc3[nH]2)c2c(N)ncnc21,AC50,[1],23 µM (active)
same,outcome,[2],inactive
same,outcome,[3],inactive
same,AC50,[4],11.6 µM (active)
same,AC50,[5],34.6 µM (active)
same,outcome,[6],inactive
same,outcome,[7],inactive
C=C1CC2C3CCC4=CC(=O)C=C[C@]4(C)[C@@]3(F)[C@@H](O)C[C@]2(C)[C@@]1(O)C(=O)COC(C)=O (some centres not stated),outcome,[1],inactive
same,outcome,[2],inactive
same,outcome,[3],inactive
same,outcome,[4],inactive
same,outcome,[5],inactive
same,outcome,[6],inactive
same,outcome,[7],inactive
CCOC(=O)c1cccnc1,outcome,[1],inactive
same,outcome,[2],inactive
same,outcome,[3],inactive
same,outcome,[4],inactive
same,outcome,[5],inactive
same,outcome,[7],inactive
CO[C@@H]1[C@@H](O[C@@H]2O[C@H](C)[C@@H](O[C@H]3C[C@@](C)(O)[C@@H](O)[C@H](C)O3)[C@H](N(C)C)[C@H]2O)[C@@H](CC=O)C[C@@H](C)[C@@H](O[C@@H]2CC[C@H](N(C)C)[C@@H](C)O2)/C=C/C=C/C[C@@H](C)OC(=O)C[C@H]1OC(C)=O,outcome,[1],inactive
same,outcome,[2],inactive
same,outcome,[3],inactive
same,outcome,[4],inactive
same,outcome,[5],inactive
same,outcome,[7],inactive
CCCCCCCCCCCBr,outcome,[1],inactive
same,outcome,[2],inactive
same,outcome,[3],inactive
same,outcome,[4],inactive
same,outcome,[5],inactive
same,outcome,[7],inactive
O=C(/C=C/c1cccc(F)c1)NC1CC1,outcome,[1],inactive
same,outcome,[2],inactive
same,outcome,[3],inactive
same,outcome,[4],inactive
same,outcome,[5],inactive
same,outcome,[6],inactive
same,outcome,[7],inactive
C=CC1=C(C(=O)O)N2C(=O)[C@@H](NC(=O)/C(=N\O)c3csc(N)n3)[C@H]2SC1 (stereo in doubt),outcome,[1],inactive
same,outcome,[2],inactive
same,outcome,[3],inactive
same,outcome,[4],inactive
same,outcome,[5],inactive
same,outcome,[6],inactive
same,outcome,[7],inactive
C[C@H](CCC(=O)O)[C@H]1CC[C@H]2[C@@H]3[C@H](O)C[C@@H]4C[C@H](O)CC[C@]4(C)[C@H]3C[C@H](O)[C@]12C,outcome,[1],inactive
same,outcome,[2],inactive
same,outcome,[3],inactive
same,outcome,[4],inactive
same,outcome,[5],inactive
same,outcome,[6],inactive
same,outcome,[7],inactive
CC(=O)c1ccc2c(c1)N(CCCN1CCC(CCO)CC1)c1ccccc1S2,outcome,[1],inactive
same,outcome,[2],inactive
same,outcome,[3],inactive
same,outcome,[4],inactive
same,outcome,[5],inactive
same,outcome,[6],inactive
same,outcome,[7],inactive
CO[C@@H]1[C@H](OC(=O)/C=C/C=C/C=C/C=C/C(=O)O)CC[C@]2(CO2)[C@H]1[C@@]1(C)O[C@@H]1CC=C(C)C,outcome,[1],inactive
same,outcome,[2],inactive
same,outcome,[3],inactive
same,outcome,[4],inactive
same,outcome,[5],inactive
same,outcome,[6],inactive
same,outcome,[7],inactive
same,outcome,[8],inactive
same,outcome,[9],inactive
Cc1ccc(S(=O)(=O)NC(=O)NN2CC3CCCC3C2)cc1 (configuration not stated),outcome,[1],inactive
same,outcome,[2],inactive
same,outcome,[3],inactive
same,outcome,[4],inactive
same,outcome,[5],inactive
same,outcome,[6],inactive
same,outcome,[7],inactive
N#CC(c1ccc(Cl)cc1)c1c(Cl)cc(-n2ncc(=O)[nH]c2=O)cc1Cl (configuration not stated),outcome,[1],inactive
same,AC50,[2],32.2 µM (active)
same,AC50,[3],20.3 µM (active)
same,AC50,[4],31.4 µM (active)
same,AC50,[5],22.1 µM (active)
same,outcome,[6],inactive
same,AC50,[7],22.1 µM (active)
COCCOC(=O)C1=C(C)NC(C)=C(C(=O)OC(C)C)C1c1cccc([N+](=O)[O-])c1 (configuration not stated),outcome,[1],inactive
same,outcome,[2],inactive
same,outcome,[3],inactive
same,outcome,[4],inactive
same,outcome,[5],inactive
same,outcome,[10],inactive
same,outcome,[11],inactive
same,AC50,[12],26.4 µM (active)
same,outcome,[13],inactive
same,outcome,[14],inactive
CC(C(=O)O)c1cccc(C(=O)c2ccccc2)c1 (configuration not stated),outcome,[1],inactive
same,outcome,[2],inactive
same,outcome,[3],inactive
same,outcome,[4],inactive
same,outcome,[5],inactive
same,outcome,[6],inactive
same,outcome,[7],inactive
CC(=O)C=Cc1ccco1,outcome,[1],inactive
same,outcome,[2],inactive
same,outcome,[3],inactive
same,outcome,[4],inactive
same,outcome,[5],inactive
same,outcome,[6],inactive
same,outcome,[7],inactive
O=C(O)CCCC/C=C(\c1ccccc1)c1cccnc1,outcome,[1],inactive
same,outcome,[2],inactive
same,outcome,[3],inactive
same,outcome,[4],inactive
same,outcome,[5],inactive
same,outcome,[7],inactive
CC(C)[N+](C)(C)CC(O)COc1cccc2ccccc12 (configuration not stated),outcome,[1],inactive
same,outcome,[2],inactive
same,outcome,[3],inactive
same,outcome,[4],inactive
same,outcome,[5],inactive
same,outcome,[6],inactive
same,outcome,[7],inactive
CC(CCl)OC(C)CCl (configuration not stated),outcome,[1],inactive
same,outcome,[2],inactive
same,outcome,[3],inactive
same,outcome,[4],inactive
same,outcome,[5],inactive
same,outcome,[7],inactive
CC1CCCNC1 (configuration not stated),outcome,[1],inactive
same,outcome,[2],inactive
same,outcome,[3],inactive
same,outcome,[4],inactive
same,outcome,[5],inactive
same,outcome,[6],inactive
same,outcome,[7],inactive
NS(=O)(=O)c1cc(C2(O)NC(=O)c3ccccc32)ccc1Cl (configuration not stated),outcome,[1],inactive
same,outcome,[2],inactive
same,outcome,[3],inactive
same,outcome,[4],inactive
same,outcome,[5],inactive
same,outcome,[6],inactive
same,outcome,[7],inactive
CC(=O)N1C[C@H](O)C[C@H]1C(=O)O,outcome,[1],inactive
same,outcome,[2],inactive
same,outcome,[3],inactive
same,outcome,[4],inactive
same,outcome,[5],inactive
same,outcome,[6],inactive
same,outcome,[7],inactive
C[C@]12CCC(=O)C=C1C=C[C@@H]1[C@@H]2CC[C@@]2(C)[C@H]1CC[C@@]21CCC(=O)O1,outcome,[1],inactive
same,outcome,[2],inactive
same,outcome,[3],inactive
same,outcome,[4],inactive
same,outcome,[5],inactive
same,outcome,[6],inactive
same,outcome,[10],inactive
same,outcome,[11],inactive
same,outcome,[12],inactive
same,outcome,[13],inactive
same,outcome,[14],inactive
COc1ccc(OC)c(NC(=O)CC(C)=O)c1,outcome,[1],inactive
same,outcome,[2],inactive
same,outcome,[3],inactive
same,outcome,[4],inactive
same,outcome,[5],inactive
same,outcome,[6],inactive
same,outcome,[7],inactive
